The nature of test [1]: Nuclear factor erythroid 2-related factor 2/antioxidant responsive element (Nrf2/ARE) small molecule agonists: qHTS cell viability counter screen in human keratinocytes (AID 1919968; active means well fitted curve in the direction sought with a large enough effect in the repeat runs; an effect the other way counts as inactive or inconclusive; further: nearly all actives have a fitted effect of over 55% in size; further: potency means the concentration at half of the fitted maximal effect). The gist of the method:
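Cytotoxicity was multiplexed with the Nrf2/ARE luciferase assay in the same wells. Stably transfected HaCaT keratinocytes were treated with test compounds for 23 h at 37 C. Cell viability was then measured by CellTiter-Fluor fluorescence.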

Test [2] is described as follows: Nuclear factor erythroid 2-related factor 2/antioxidant responsive element (Nrf2/ARE) small molecule agonists: luciferase reporter gene qHTS assay in human keratinocytes (AID 1919969). Further: nearly all actives have a fitted effect of over 35% in size. Further: potency means the concentration at half of the fitted maximal effect.
Test [3] has as its target Gonadotropin-releasing hormone receptor (Homo sapiens) (UniProt P30968). The test can be described thus: Human gonadotropin-releasing hormone receptor (GnRHR) small molecule agonists, calcium flux assay in GnRHR-HEK293 cells (AID 1920063). Further: nearly all actives have a fitted effect of over 35% in size. In outline:
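Agonist activity was measured as intracellular calcium flux in HEK293 cells engineered to stably express human GnRHR. After dye loading for 1 hour at 37 C, compounds in DMSO were added and fluorescence was followed for 3 minutes.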

The target of test [4] is KiSS-1 receptor (Homo sapiens) (UniProt Q969F8). The test can be described thus: Human kisspeptin (KISS1R) small molecule agonists, calcium flux assay in KISS1R-HEK293 cells (AID 1920064; active means well fitted curve in the direction sought with a large enough effect in the repeat runs; an effect the other way counts as inactive or inconclusive). In outline:
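Agonist activity is monitored as intracellular calcium rise in engineered HEK293 cells carrying human KISS1R. Cells are dye-loaded for 1 h at 37 C before compound addition, and fluorescence is recorded for 3 min.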

Test [5] is described as follows: G protein-coupled receptor (GPCR) small molecule agonists, calcium flux assay: HEK293 wild type cell line counter screen (AID 1920065). In outline: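 Seed cells, incubate 18 h (37 C, 5% CO2); add calcium dye, 1 h at 37 C; pin-transfer compounds, ATP control or DMSO; read fluorescence 480/540 nm each second for 3 min.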
The nature of test [6]: p53 small molecule agonists, cell-based qHTS assay with human liver microsomes: qHTS cell viability counter screen (AID 1963579). Further: nearly all actives have a fitted effect of over 45% in size. In outline: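 Tox21 library compounds, delivered from DMSO stocks, were tested on p53RE-bla cells together with 0.5 mg/mL human liver microsomes and 0.5 mg/mL NADPH (final) over 16 h at 37 C; CellTiter-Glo luminescence served as the cytotoxicity measure.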

Test [7] can be described thus: p53 small molecule agonists, cell-based qHTS assay with rat liver microsomes: qHTS cell viability counter screen (AID 1963580). Further: nearly all actives have a fitted effect of over 45% in size. The gist of the method: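 Cytotoxicity counter screen: intracellular ATP measured by CellTiter-Glo luminescence in the same wells as the beta-lactamase reporter read, on HCT-116 p53RE-bla cells exposed 16 h at 37 C to compounds with rat liver microsomes and NADPH, each 0.5 mg/mL final.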

The target of test [8] is 5-hydroxytryptamine receptor 2A (Homo sapiens) (UniProt P28223). Nature of the test: 5-hydroxytryptamine receptor 2A (HTR2A) small molecule agonists, cell-based qHTS assay (AID 1963587). Further: nearly all actives have a fitted effect of over 30% in size. The gist of the method: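 CHO cells stably expressing human HTR2A, plated 18 h, loaded with calcium dye 1 h at 37 C. Agonist mode: compounds added and intracellular calcium fluorescence recorded kinetically for 2 min at 1 sec intervals.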

In test [9] the target is Muscarinic acetylcholine receptor M1 (Homo sapiens) (UniProt P11229). The test can be described thus: Cholinergic receptor muscarinic 1 (CHRM1) small molecule antagonists, cell-based qHTS assay (AID 1963588). Further: nearly all actives have a fitted effect of over 40% in size. The gist of the method:
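Compounds were tested at 15 concentrations in three independent runs. Dye-loaded CHRM1-CHO cells were exposed 5 min at room temperature before stimulation by acetylcholine added at 50nM. Intracellular calcium was read kinetically on FDSS for 3 min.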

Test [10] has the same target. Nature of the test: Cholinergic receptor muscarinic 1 (CHRM1) small molecule agonists, cell-based qHTS assay (AID 1963589). Further: nearly all actives have a fitted effect of over 35% in size. The gist of the method: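 Cells were plated and incubated 18 h at 37 C/5% CO2, loaded with calcium dye for 1 h at 37 C, then treated with compounds in DMSO. Fluorescence was recorded kinetically at 1 sec intervals.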
The nature of test [11]: cAMP Responsive Elements (CRE) small molecule agonists, cell-based qHTS assay (AID 1963590). The gist of the method: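 Cells carrying a CRE-driven beta-lactamase reporter (HEK 293T) are seeded, incubated overnight (18 h), and treated with test compounds for 3 h at 37 C; reporter activity is then detected with a FRET substrate after 2 h at room temperature.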
For test [12], the target named is Beta-2 adrenergic receptor (Homo sapiens) (UniProt P07550). Nature of the test: Adrenergic beta2 receptor (ADRB2) small molecule antagonists, cell-based qHTS assay (AID 1963592). Further: series mostly up to about 92 µM; nearly all actives have a fitted effect of over 50% in size. In outline:
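Assay format: CHO-ADRB2 cells, 18-20hr seeding at 37C/5% CO2, then compound plus 1nM isoproterenol agonist mix for 0.5hr RT. Homogeneous time-resolved fluorescence cAMP detection after 1hr, expressed as 665/615 nm ratio.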

Test [13] deals with D(2) dopamine receptor (Homo sapiens) (UniProt P14416). The test can be described thus: Dopamine D2 receptor (DRD2) small molecule agonists, cell-based qHTS assay (AID 1963594). Further: nearly all actives have a fitted effect of over 35% in size. The gist of the method:
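HEK293 cells stably expressing human DRD2, pre-treated with PDE inhibitor Ro20-1724 (0.1 mM final) and compound 10 min at room temperature, then stimulated with NKH477 (200nM […]) for 30 min. cAMP read by HTRF (665/620 nm).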

Test [14] has the same target. Nature of the test: Dopamine D2 receptor (DRD2) small molecule antagonists, cell-based qHTS assay (AID 1963595; active means well fitted inhibition curve with a large enough effect in the signal ratio in the repeat runs, with a control signal flat; the % refers to the signal ratio). The gist of the method:
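Antagonist mode in DRD2-HEK293 cells: after compound addition with 0.1 mM Ro20-1724, cells received quinpirole (12 nM) and NKH477 (200 nM) for 30 min at room temperature; HTRF cAMP read after 1 h detection.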

The nature of test [15]: p53 small molecule agonists, cell-based qHTS assay: qHTS cell viability counter screen (AID 1963581). Further: nearly all actives have a fitted effect of over 45% in size. In outline:
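Viability was counter-screened in parallel with the p53 agonist reporter by measuring intracellular ATP luminescence in the same HCT-116 p53RE-bla wells after 16 h compound treatment at 37 C.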

The target in test [16] is 5-hydroxytryptamine receptor 2A (Homo sapiens) (UniProt P28223). Nature of the test: 5-hydroxytryptamine receptor 2A (HTR2A) small molecule antagonists, cell-based qHTS assay (AID 1963586). Further: nearly all actives have a fitted effect of over 45% in size. The gist of the method: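 CHO cells stably expressing human HTR2A were plated for 18 h at 37 C, then loaded with calcium dye for 1 h. Compounds were preincubated 5 min at room temperature before DOI (4 nM solution) was added. Kinetic fluorescence was read for 3 min.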

Test [17] in a line: cAMP Responsive Elements (CRE) small molecule antagonists, cell-based qHTS assay (AID 1963591; active means well fitted inhibition curve with a large enough effect in the signal ratio in the repeat runs, not every such curve was filed as active; the % refers to the signal ratio). In outline:
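Cells (CRE-bla HEK 293T, DMEM with 10% dialyzed FBS and 25 mM HEPES) are seeded and incubated 18 h. Compounds are added with NKH477 agonist at 0.25 uM final for 3 h, then FRET substrate for 2 h.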

The target in test [18] is Beta-2 adrenergic receptor (Homo sapiens) (UniProt P07550). Nature of the test: Adrenergic beta2 receptor (ADRB2) small molecule agonists, cell-based qHTS assay (AID 1963593).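 Further: CHO cells stably overexpressing human ADRB2.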 The gist of the method: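 CHO cells stably over-expressing ADRB2 were plated overnight at 37C, then dosed with compounds plus a stimulation mix containing 100uM IBMX and 25uM Ro-20-1724 for 0.5hr at room temperature. cAMP was measured by HTRF competition, 1hr.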

Eight molecules from PubChem BioAssay (Tox21) can be followed below.

Values without a mark were called inactive. Records with an inconclusive call do not appear. Activity calls are given as the source filed them. Unless noted, the call rests on the fitted dose curve.

Sequence of Gonadotropin-releasing hormone receptor (Homo sapiens) (P30968 whole entry, looked up): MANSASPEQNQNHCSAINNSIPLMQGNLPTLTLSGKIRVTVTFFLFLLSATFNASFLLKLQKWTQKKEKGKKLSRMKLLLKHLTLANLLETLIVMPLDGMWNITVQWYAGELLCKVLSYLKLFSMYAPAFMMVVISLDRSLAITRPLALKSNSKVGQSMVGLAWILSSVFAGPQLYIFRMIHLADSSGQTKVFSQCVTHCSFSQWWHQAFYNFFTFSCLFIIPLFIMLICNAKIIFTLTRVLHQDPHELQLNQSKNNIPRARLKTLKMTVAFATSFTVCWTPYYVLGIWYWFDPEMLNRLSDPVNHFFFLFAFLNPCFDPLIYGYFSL
Sequence of Beta-2 adrenergic receptor (Homo sapiens) (P07550 whole entry, looked up): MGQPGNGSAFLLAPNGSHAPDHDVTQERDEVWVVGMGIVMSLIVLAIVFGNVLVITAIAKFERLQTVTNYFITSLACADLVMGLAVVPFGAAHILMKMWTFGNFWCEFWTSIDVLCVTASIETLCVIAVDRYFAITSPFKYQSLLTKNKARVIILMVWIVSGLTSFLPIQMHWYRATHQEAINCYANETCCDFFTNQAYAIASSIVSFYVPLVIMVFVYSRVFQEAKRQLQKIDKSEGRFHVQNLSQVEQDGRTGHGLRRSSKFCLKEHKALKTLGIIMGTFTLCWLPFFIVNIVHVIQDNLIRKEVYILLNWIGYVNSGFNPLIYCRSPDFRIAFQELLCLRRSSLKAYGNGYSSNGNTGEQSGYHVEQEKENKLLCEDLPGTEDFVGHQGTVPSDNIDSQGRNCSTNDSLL
Sequence of 5-hydroxytryptamine receptor 2A (Homo sapiens) (P28223 whole entry, looked up): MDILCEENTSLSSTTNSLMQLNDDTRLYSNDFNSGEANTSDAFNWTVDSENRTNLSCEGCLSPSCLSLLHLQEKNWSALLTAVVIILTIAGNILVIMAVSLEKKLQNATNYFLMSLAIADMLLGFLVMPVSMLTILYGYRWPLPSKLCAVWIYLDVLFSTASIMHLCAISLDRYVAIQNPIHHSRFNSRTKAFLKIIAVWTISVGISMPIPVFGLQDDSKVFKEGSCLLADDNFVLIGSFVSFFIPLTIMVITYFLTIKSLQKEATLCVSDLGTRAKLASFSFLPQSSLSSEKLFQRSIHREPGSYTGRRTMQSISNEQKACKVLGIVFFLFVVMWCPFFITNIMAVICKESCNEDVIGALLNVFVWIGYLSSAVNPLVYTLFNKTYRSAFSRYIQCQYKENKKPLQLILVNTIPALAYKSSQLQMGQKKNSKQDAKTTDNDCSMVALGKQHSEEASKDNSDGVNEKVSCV
Sequence of Muscarinic acetylcholine receptor M1 (Homo sapiens) (P11229 whole entry, looked up): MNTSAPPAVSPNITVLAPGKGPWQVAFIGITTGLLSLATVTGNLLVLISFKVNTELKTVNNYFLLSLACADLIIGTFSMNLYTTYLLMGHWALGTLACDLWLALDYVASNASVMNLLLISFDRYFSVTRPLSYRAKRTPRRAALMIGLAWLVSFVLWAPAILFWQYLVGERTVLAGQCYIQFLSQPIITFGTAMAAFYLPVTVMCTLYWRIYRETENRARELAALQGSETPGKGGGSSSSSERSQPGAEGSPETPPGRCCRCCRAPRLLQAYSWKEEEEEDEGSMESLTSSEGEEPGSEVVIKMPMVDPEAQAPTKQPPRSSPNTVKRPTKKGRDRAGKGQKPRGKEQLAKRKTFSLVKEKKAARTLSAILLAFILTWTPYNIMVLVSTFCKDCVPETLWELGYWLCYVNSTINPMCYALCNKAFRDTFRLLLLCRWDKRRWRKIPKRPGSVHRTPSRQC
Sequence of KiSS-1 receptor (Homo sapiens) (Q969F8 whole entry, looked up): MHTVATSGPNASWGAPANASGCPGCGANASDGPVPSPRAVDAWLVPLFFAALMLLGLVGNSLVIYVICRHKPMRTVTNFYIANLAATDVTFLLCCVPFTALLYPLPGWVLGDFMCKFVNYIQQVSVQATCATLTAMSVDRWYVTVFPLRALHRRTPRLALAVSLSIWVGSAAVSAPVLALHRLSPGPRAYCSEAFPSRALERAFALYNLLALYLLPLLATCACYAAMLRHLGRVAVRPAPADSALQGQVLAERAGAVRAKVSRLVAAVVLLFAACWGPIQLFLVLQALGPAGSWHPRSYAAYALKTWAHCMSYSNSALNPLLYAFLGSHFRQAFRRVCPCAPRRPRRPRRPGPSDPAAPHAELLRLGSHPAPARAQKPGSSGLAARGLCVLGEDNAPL
Sequence of D(2) dopamine receptor (Homo sapiens) (P14416 whole entry, looked up): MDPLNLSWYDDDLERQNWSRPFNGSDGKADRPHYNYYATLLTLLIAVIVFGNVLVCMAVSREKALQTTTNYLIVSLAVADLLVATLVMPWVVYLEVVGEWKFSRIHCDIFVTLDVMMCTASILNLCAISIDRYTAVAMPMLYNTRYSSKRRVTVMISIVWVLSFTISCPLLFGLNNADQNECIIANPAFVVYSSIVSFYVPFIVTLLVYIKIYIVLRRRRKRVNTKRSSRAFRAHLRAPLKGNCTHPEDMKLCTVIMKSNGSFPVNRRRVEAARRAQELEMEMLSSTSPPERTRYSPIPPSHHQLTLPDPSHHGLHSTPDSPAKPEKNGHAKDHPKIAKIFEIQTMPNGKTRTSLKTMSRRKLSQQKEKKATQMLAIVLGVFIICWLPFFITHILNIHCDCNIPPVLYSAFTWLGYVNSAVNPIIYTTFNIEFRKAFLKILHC

As for `C=CCc1cc(S(=O)(=O)c2ccc(O)c(CC=C)c2)ccc1O`, in test [1], the Potency is 61.1 µM (active). For the same molecule, the Potency entry in test [2], in test [3], in test [4], in test [5], in test [6] and in [7] was “inactive” each time. Moreover, the Potency result in [8], in test [9], in test [10], in test [11], in test [12] and in [13] was “inactive” each time. Besides, the Potency entry in test [14] was “inactive”.
Regarding `CCN(CC)CC1CCCCN1CC(=O)N1c2ccccc2C(=O)Nc2cccnc21` (configuration not stated), the Potency entry in test [1], in [2], in [3], in test [4], in [5] and in [6] was “inactive” in each case. For the same molecule, the Potency entry in [15], in test [16], in test [8], in [9], in [10] and in [11] was “inactive” in each case. The Potency result in test [17], in test [12], in test [18], in [13] and in test [14] was “inactive” in each case.
For `CCCCCCCCC(CO)CCCCCC` (configuration not stated), the Potency entry in test [1], in test [2], in [3], in [4], in test [5] and in [6] was “inactive” in each case. The Potency entry in test [15], in test [16], in [8], in test [9], in test [10] and in test [17] was “inactive” each time. In addition, the Potency entry in test [12], in test [18], in [13] and in [14] was “inactive” throughout.
For `C[C@H](CCC(=O)O)[C@H]1CC[C@H]2[C@@H]3C(=O)C[C@@H]4CC(=O)CC[C@]4(C)[C@H]3CC(=O)[C@]12C`, the Potency entry in test [1], in [2], in test [3], in test [4], in [5] and in test [6] was “inactive” throughout. Moreover, the Potency result in test [7], in test [8], in test [9], in [10], in test [12] and in test [18] was “inactive” throughout. Besides, the Potency entry in test [13] and in [14] was “inactive” throughout.
As for `OC/C(Br)=C(\Br)CO`, the Potency result in test [1], in test [2], in [3], in test [4], in test [5] and in test [6] was “inactive” throughout. Also, the Potency result in test [15], in test [16], in test [8], in test [9], in test [11] and in test [12] was “inactive” each time. Also, the Potency result in test [13] and in test [14] was “inactive” in each case.
Regarding `Cc1ccc(Cl)c(Nc2ccccc2C(=O)O)c1Cl`, the Potency entry in test [1], in test [2], in [3], in [4], in test [5] and in [6] was “inactive” each time. The Potency entry in test [7], in test [12], in test [18] and in [13] was “inactive” each time.
Regarding `O=C1Cc2ccccc2N1c1c(Cl)cccc1Cl`, the Potency result in [1], in test [2], in test [3], in test [4], in test [5] and in test [6] was “inactive” each time. The Potency result in test [7], in test [16], in test [9], in test [10], in test [12] and in test [13] was “inactive” throughout. Besides, in test [14], the Potency entry is “inactive”.
With `Nc1ccccc1Nc1ccccc1`, the Potency in test [1] is 48.7 µM (active); in test [2], 21.8 µM (active). In addition, the Potency result in [3], in test [4], in test [5], in test [6], in test [7] and in test [16] was “inactive” in each case. Further, the Potency result in test [8], in [9], in test [10], in test [17], in test [13] and in [14] was “inactive” in each case.
